According to PubChem BioAssay:
Active and inactive are the calls of the source. No rule for the calls is given here.

Target: Pantothenate synthetase (Mycobacterium tuberculosis (strain ATCC 25618 / H37Rv)) (UniProt P9WIL5)
Test: Coupled enzyme confirmation of inhibitors against recombinant Mtb PanC (AID 375);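 also: 0% = full reaction with vehicle and 100% = no enzyme background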
Settings: coupled enzyme assay; at 10 µM, active compounds read high

Sequence of Pantothenate synthetase (Mycobacterium tuberculosis (strain ATCC 25618 / H37Rv)) (P9WIL5 whole entry, looked up): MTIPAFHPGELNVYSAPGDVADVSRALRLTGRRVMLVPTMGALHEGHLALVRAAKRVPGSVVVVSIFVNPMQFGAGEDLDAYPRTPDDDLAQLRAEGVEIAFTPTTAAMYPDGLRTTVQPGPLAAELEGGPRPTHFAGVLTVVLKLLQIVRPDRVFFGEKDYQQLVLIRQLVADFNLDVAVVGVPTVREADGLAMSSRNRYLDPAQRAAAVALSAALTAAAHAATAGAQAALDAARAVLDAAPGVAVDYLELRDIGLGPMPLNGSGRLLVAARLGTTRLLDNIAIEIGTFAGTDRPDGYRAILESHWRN

Question: For Cn1c(=O)cc(OCC(=O)N2CCN(c3cccc(C(F)(F)F)c3)CC2)c2ccccc21, which inhibition is on record?
Answer: 12% (inactive)

Question: Cc1c(NC(=O)c2ccc(Br)o2)c(=O)n(-c2ccccc2)n1C was tested. Which inhibition did it give?
Answer: 0% (inactive)

Question: With Cn1c(=O)c2c(nc(CN3CCc4ccccc4C3)n2Cc2cccc(Cl)c2)n(C)c1=O as the molecule, how does the inhibition read?
Answer: 0% (inactive)

Question: With COC(=O)Cn1c(=O)c2c(nc(Br)n2CC(=O)OC)n(C)c1=O as the molecule, how does the inhibition read?
Answer: 0% (inactive)

Question: Which inhibition does the source give for NC(=O)CN1C(=O)C(O)(CC(=O)c2ccccc2O)c2ccccc21 (stereo not drawn) here?
Answer: 0% (inactive)

Question: With O=C(Nc1ccccc1C(=O)N1CCOCC1)C1COc2ccccc2O1 (stereo not drawn) as the molecule, how does the inhibition read?
Answer: 0% (inactive)

Question: Which inhibition does the source give for CCN(CC)c1ccc2cc(NC(=O)CCC(=O)O)c(=O)oc2c1 here?
Answer: 0% (inactive)

Question: Which inhibition does the source give for CCC(C)NC(=O)C1c2cc(OC)c(OC)cc2C(=O)N(C)C1c1ccc(OC)cc1 (stereo not drawn) here?
Answer: 0% (inactive)

Question: With Cc1nc2ccc(NC(=O)NCc3ccco3)cc2s1 as the molecule, how does the inhibition read?
Answer: 0% (inactive)

Question: With CCOC(=O)C1CCN(Cc2ccc(OC)c(C)c2OC)CC1 as the molecule, how does the inhibition read?
Answer: 0% (inactive)

Question: How did the inhibition turn out when COC(=O)COc1ccc(S(=O)(=O)NCCC2=CCCCC2)cc1 was run?
Answer: 2% (inactive)

Question: How did the inhibition turn out when CCOCCCNC(=O)c1cc2sc(Cl)cc2n1CC was run?
Answer: 0% (inactive)

Question: Which inhibition does the source give for CCOC(=O)N1CCN(c2c(N3CCN(c4ccccc4OC)CC3)c(=O)c2=O)CC1 here?
Answer: 0% (inactive)

Question: How did the inhibition turn out when Cc1ccccc1-c1nc(CN2CCC(C(=O)NC3CCN(Cc4ccccc4)CC3)CC2)c(C)o1 was run?
Answer: 0% (inactive)

Question: With CC(=O)c1c(OC(=O)c2ccco2)c2ccccc2n1C as the molecule, how does the inhibition read?
Answer: 0% (inactive)

Question: Which inhibition does the source give for CCCC(C)C1C(C#N)=C(N)Oc2cc(C)oc(=O)c21 (stereo not drawn) here?
Answer: 1% (inactive)

Question: How did the inhibition turn out when Cc1ccccc1CN1CCNC1=O was run?
Answer: 0% (inactive)

Question: How did the inhibition turn out when Cc1cc(N2CCC3(CC2)OCCO3)n2nc(C)c(-c3ccc(Cl)cc3)c2n1 was run?
Answer: 8% (inactive)

Question: Which inhibition does the source give for Cc1cccc(N2CCN(S(=O)(=O)c3ccc4c(c3)CCC(=O)N4)CC2C)c1 (stereo not drawn) here?
Answer: 6% (inactive)

Question: O=C(COc1ccc(S(=O)(=O)N2CCCC2)cc1Cl)NC1CC1 was tested. Which inhibition did it give?
Answer: 8% (inactive)

Question: How did the inhibition turn out when C[C@]12CC[C@H]3[C@@H](CCC4=CC(=O)CC[C@@]43C)[C@@H]1CC[C@@H]2C(=O)CO was run?
Answer: 0% (inactive)

Question: How did the inhibition turn out when Cc1nnc(SCCn2c(N3CC(C)CC(C)C3)nc3c2c(=O)n(C)c(=O)n3C)s1 (stereo not drawn) was run?
Answer: 0% (inactive)

Question: COC(=O)c1cc(-c2c(C)nn(-c3ccccc3)c2C)n[nH]1 was tested. Which inhibition did it give?
Answer: 0% (inactive)
